# The whole screen tested about 200,000 compounds, of which about 25 (0.01%) were called active. Not shown: some 23% with an inconclusive outcome. Many of the other results were omitted from the sample, so actives are more common in it than they were. Values without a mark were called inactive. Calls come from the whole dose curve; as a rule, active = well fitted inhibition curve with a large enough effect in the signal ratio, with a control signal flat (not every such curve was filed as active); inconclusive = small, poorly fitted or top-dose-only effect, or effect the other way, or a change in a side signal; inactive = flat fitted curve, though single readings scatter; the % refers to the signal ratio.
# Assay: qHTS Assay for Modulators of Lamin A Splicing
# Details: HeLa LMNA splicing GFP/RFP minigene ratio, 48 h; series mostly up to 46 µM; ratio change, negative = inhibition: at the top concentration
# Excerpt: NCGC Assay Overview: Hutchinson-Gilford Progeria Syndrome (HGPS) is a pediatric premature aging disease caused by a spontaneous mutation in the lamin A/C (LMNA) gene. The mutation activates a cryptic splice site in the LMNA pre-mRNA which results in production of a pre-lamin A protein that cannot be processed properly. The mutant protein accumulates in the nucleus and negatively affects numerous cellular functions. Correction of the splicing defect in HGPS patient cells using a targeted oligonucleotide (exo11) leads to reversal of the cellular disease phenotypes. To identify small molecule modulators of aberrant LMNA splicing, a homogenous assay was constructed in HeLa cells that used a GFP containing minigene to report on correction of aberrant splicing in lamin A and a RFP (DsRed2) to report on cell viability, uniformity and nonspecific effects on the assay signal. This assay was adapted to laser-scanning microplate cytometry (Acumen, TTP Labtech) where miniaturization of the assay to a 1,536-well plate format was possible. References: Bowen, W. P.; Wylie, P. G. Application of Laser-Scanning Fluorescence Microplate Cytometry in High Content Screening. Assay Drug Dev Technol 2006;4:209-221. Scaffidi P, Misteli T. Reversal of the cellular phenotype in the premature aging disease Hutchinson-Gilford progeria syndrome. Nat.
# NCGC Assay Protocol Summary: Reagents/Controls: Stable clones expressing DsRed2 and lamin A-EGFP were generated by Cell and Molecular Technologies in S3 HeLa cells. HeLa cells were prepared for the assay when they were 70-90% confluent. The cells were counted and resuspended in Opti-MEM I (no phenol red; Gibco), 2% FBS, 1% penicillin/ streptomycin (Gibco) at concentration of 120 cells/uL concentration. The suspension was passed through a Falcon basket filter with pore size 40um (Beckton Dickson). Control titrations: column […] 1536-well plate contained a sixteen point titration (1:2 dilutions) in duplicate of ancitabine (Sigma: A8598) beginning at 40 uM final concentration. Column 2 contained a sixteen point titration (1:2 dilutions) of cycloheximide beginning at 1.4 mM final concentration. Column 3 contained ancitabine at 40 uM and column 4 contained was the vehicle control (0.5% DMSO final concentration). Assay Steps: 5 uL of HeLa cells were plated in Aurora LoBase black clear bottom (cyclic-olefin polymer) 1536-well plates at a final density of 600 cells/well. Controls and library compounds were added with a 1536-well pin array using the Kalypsys pin-tool. The plates were then incubated for 48 hrs in a cell-culture incubator (37 °C; 5% CO2, 98% humidity). Following incubation the plates were read on the Acumen Explorer using the 488 nm laser. Data was collected on objects between 10 and 100 um in size. Cell objects were defined by a 15 um width x 10 um depth filter. The ratio of the total object intensity in PMT1 (500-530 nm emission; GFP) over PMT3 (575-640 nm emission; RFP) was calculated for analysis. Keywords: NIH Roadmap, MLSCN, MLI, MLSMR, qHTS, NCGC, lamin A, Progeria, RNA splicing.
# % is set by controls: 0 for no effect and ±100 for the full control effect; potency is the fitted concentration of half-maximal effect.
Compound,"ratio change, negative = inhibition",Potency
COc1ccc(Sc2nc(-c3ccccc3)ncc2OC)cc1,15.7%,
COc1ccccc1NC(=O)C1=C(C)Nc2nc(SCC(=O)c3ccc(C)cc3)nn2C1c1ccccc1C (stereo not drawn),17.2%,
CCOc1ccccc1N1CCN(C(=O)COc2ccc3c(C)cc(=O)oc3c2)CC1,-7.5%,
Cc1ccc(CSc2nc3cccnc3n2Cc2ccc(C(=O)NC3CC3)cc2)cc1,11%,
COc1cccc(CNC(=O)C2CCN(S(=O)(=O)c3ccc4c(ccn4C)c3)CC2)c1,-12.3%,
Cc1cc(C)c2c(NC(=O)C3CC3)nn(C)c2n1,2.71%,
CC(C(=O)N=Nc1c(O)n(C)c2ccc(Br)cc12)n1cnc2ccccc2c1=O (stereo not drawn),-4.31%,
CCOC(=O)c1cnc2[nH]c3ccccc3n2c1=O,4.43%,
COc1ccc(NC(=O)c2ccccc2CC[N+](=O)[O-])cc1,-5.14%,
CCc1ccc(C2C(C(=O)Nc3ccccc3)=C(C)Nc3c(C(=O)Nc4ccc(C)cc4)cnn32)cc1 (stereo not drawn),-11.7%,
COC(=O)CSc1ncnc2c1cnn2-c1ccc(C)cc1C,0.727%,
COc1cccc(N2CCN(C(=O)CCCCCn3c(=O)[nH]c4ccccc4c3=O)CC2)c1,-15.3%,
O=C(CNC(=O)c1cc(=O)[nH]c2ccccc12)Nc1ccc(F)c(F)c1,3.5% [at 9.22 µM],
COCCCNC(=S)NCCNc1nc2cc(C)c(C)cc2cc1C#N,-12%,
CN(C)S(=O)(=O)c1ccc(NC(=O)COC(=O)Cn2[nH]c(=O)c3ccccc3c2=O)cc1,5.82%,
O=C1CCC/C(=N\NC(=O)NC2CCCCC2)C1,-17.2%,
CCN(CC)c1nn2c(=O)c(C(=O)NCCc3ccccc3)cnc2s1,2.29%,
COc1cccc(NC(=O)CS(=O)(=O)c2cn(CC(=O)N3CCOCC3)c3ccccc23)c1,10.8% [at 9.22 µM],
CSc1ccc(S(=O)(=O)NC2CCCCC2)cc1,-9.18% [at 46.1 µM],
COC(=O)c1c(NC(=O)CCCC(=O)O)sc2c1CCCCC2,-7.02%,
Cc1ccccc1N1C(=O)C(Oc2ccc(Cl)cc2)C1CNCC1CCCO1 (stereo not drawn),5.13%,
CCOC(=O)Cn1c(=O)n(-c2ccccc2OC)c2nc(-c3cccc(F)c3)nc(C(N)=O)c21,-9.35%,
Cc1cccc(C)c1NC(=S)N(Cc1cccnc1)Cc1ccccc1Cl,17.6% [at 9.22 µM],
Cc1cccc(Oc2c([N+](=O)[O-])c(=O)n(C)c3ccccc23)c1,4.53%,
O=C(Oc1cccc(NC2=NS(=O)(=O)c3ccccc32)c1)c1ccncc1,-3.46%,
CC(=O)N1CCCc2ccc(NS(=O)(=O)c3ccc(F)cc3F)cc21,6.09%,

Compound,"ratio change, negative = inhibition",Potency
CC(C)(C)NC(=O)COC(=O)c1cc(Cl)ccc1[N+](=O)[O-],-6.76%,
COCC(C)NCc1cc(Br)ccc1OC (stereo not drawn),3.32%,
O=C(Nc1nnc(S(=O)(=O)N2CCOCC2)s1)c1cccc(Br)c1,13.8%,
O=C(NCCc1ccccc1)c1cnc2sc(N3CCCC3)nn2c1=O,15.1%,
CC1(C)OC(=O)C(=CSc2ccc(C(C)(C)C)cc2)C(=O)O1,-8.64%,
COC(=O)CCC(=O)N1CCCC(CO)(Cc2ccccc2)C1 (stereo not drawn),-12.6%,
CSc1nc2c(c(=O)[nH]1)C(c1cccc(Cl)c1Cl)CC(=O)N2 (stereo not drawn),-8.67% [at 9.22 µM],
CC(C)(C)n1nnnc1C(c1ccc2ncccc2c1)N1CCSCC1 (stereo not drawn),,6.31 µM (active)
O=C(Nc1nnc(-c2ccco2)o1)c1ccc(S(=O)(=O)N2CCOCC2)cc1,16.1% [at 9.22 µM],
O=C(CSc1nnc2ccc(-c3ccncc3)nn12)N1CCCCC1,22.1%,
COc1cccc(CN(C)CC(=O)Nc2ccccc2C(=O)Nc2ccccc2)c1,-9.51%,
Cc1ccc(C)c(-n2nnnc2SCC(=O)c2c(N)n(C)c(=O)n(C)c2=O)c1,-17.5% [at 9.22 µM],
COc1ccc(NC(=O)c2sc3nc(-c4cc5cccc(OC)c5oc4=O)[nH]c(=O)c3c2C)cc1,13%,
COc1ccc(-c2cn3cccnc3n2)cc1,9.89%,
COc1cc(/C=N/Nc2ccc(C)cc2)cc(Br)c1O,10.1%,
CCOC(=O)c1c(C)oc2nc(C)nc(N3CCN(c4ccc(OC)cc4)CC3)c12,-15.4%,
COc1ccc(C(C)=O)cc1CSc1nc2nc(C)cc(C)n2n1,11.6%,
COc1ccc(S(=O)(=O)NCC2CCCN(C(=O)c3occc3C)C2)cc1 (stereo not drawn),5.38%,
Cc1ccc(C)c(N2CCN(S(=O)(=O)c3ccc4c(c3)C(C(C)C)C(=O)N4)CC2)c1 (stereo not drawn),-10.7%,
COc1ccc(N(CC(=O)NC2CCCC2)C(=O)CS(=O)CC(=O)Nc2ccc3c(c2)OCO3)cc1 (stereo not drawn),16.3%,
CCOC(=O)c1sc(=NC(=O)/C=C/c2cccs2)n(C)c1C,2.93% [at 9.22 µM],
CN(Cc1ccccn1)Cc1nc(-c2ccc(Cl)cc2)no1,-1.16%,
CN1CCN(/N=C2/C(=O)Nc3ccc([N+](=O)[O-])cc32)CC1,0.722%,
Cc1ccc(C2CC(c3cccc(NS(C)(=O)=O)c3)=NN2S(C)(=O)=O)cc1 (stereo not drawn),-2.59% [at 9.22 µM],
CC(=O)Nc1cccc(NC(=O)c2c(-c3ccccc3)noc2C)c1,-4.51% [at 46.1 µM],
O=C(COc1ccc(-c2ccccc2)cc1)NN=C1CCCC1,-19.6%,

Compound,"ratio change, negative = inhibition",Potency
COc1ccc(CNC(=O)COCc2cc(-c3cccs3)on2)cc1OC,6.21%,
COc1ccc(C(=O)Nc2cccc(S(C)(=O)=O)c2)cc1,-6.99%,
CC(C)C(=O)Nc1ccc2oc(=O)ccc2c1,7.65%,
Cc1nc([N+](=O)[O-])cn1CC(=O)Nc1ccc2c(c1)OCO2,-9.08%,
Cc1ccc(NC(=O)Cn2c(=O)n(CCC(=O)NC3CCN(Cc4ccccc4)CC3)c(=O)c3ccccc32)cc1,9.28%,
Fc1ccccc1N=C1Nc2cccc3cccc1c23,-7.4%,
Cc1c(Cl)cccc1NC(=S)N(Cc1ccccc1)Cc1cccnc1,-24.9%,
COc1cc(CN(C(=O)c2ccccc2Br)c2ccccn2)cc(OC)c1OC,4.95%,
COc1cccc(NC(=O)c2ccc3nc(CCc4ccccc4)oc3c2)c1,-1.82%,
Cc1cnc(C(=O)OCC(=O)N2CCc3ccccc32)cn1,1.94% [at 9.22 µM],
CCOC(=O)c1c(-c2cccc(C)c2)csc1NC(=O)c1c(-c2ccccc2)noc1C,,0.631 µM (active)
CCCNC(=O)CCC(=O)N1Cc2ccccc2Oc2ncccc21,8.53%,
CCN(Cc1ccccc1)S(=O)(=O)c1ccc2c(c1)CCCN2C(C)=O,-0.194%,
CC1CN(/C=C/C(=O)C(F)(F)F)CC(C)O1 (stereo not drawn),-0.822%,
CC1(C)CN(c2ccc(-c3ccnc4ncnn34)cc2)C1=O,-28.7%,
COc1cc(Cl)c(C)cc1Nc1nnc(-n2nc(C)cc2C)c2ccccc12,1.63%,
COc1ccc(Br)cc1/C=N/Nc1ccc(Cl)c(C(=O)O)c1,-12.6%,
O=C(Nc1ccccc1F)C(c1ccccc1)N1Cc2ccccc2C1=O (stereo not drawn),18.7%,
Cc1cccc(Cn2c(CN3CCC(C(=O)NCc4ccccc4Cl)CC3)cc3ccccc32)c1,0.813%,
CC(C)CCNC(=O)CSc1nc2ccccc2nc1Cc1ccc(Cl)cc1,-3.3%,
Cc1ccccc1-n1nc(SCC(=O)O)sc1=S,-1.17%,
Cc1ccc(SCC(=O)Nc2ccc3oc(-c4ccccc4F)nc3c2)cc1,28.4%,
Cc1cccc(NC(=O)c2cc([N+](=O)[O-])ccc2N2CCN(C)CC2)c1,-17.1%,
CCOc1ccc(Nc2ncnc3scc(-c4ccc(OC)cc4)c23)cc1,-25.8%,
Cn1sc(=O)c2cc(S(=O)(=O)NC3CC3)ccc21,,11.2 µM (active)
Cn1c(N)c(C(=O)COC(=O)c2ccccc2NCc2ccco2)c(=O)n(C)c1=O,9.32%,

Compound,"ratio change, negative = inhibition",Potency
COc1ccccc1CN(C)c1nnnn1-c1ccccc1,-21.9%,
CC1CCN(C(=S)c2cccc([N+](=O)[O-])c2)CC1,-6.14%,
CCc1nnc2c3ccccc3nc(N3CCN(c4ccc(C)cc4C)CC3)n12,-13.9%,
CCOCCc1nn2c(=O)cc(COC(=O)CNC(=O)c3ccc(C(C)(C)C)cc3)nc2s1,7.84%,
CN(C)S(=O)(=O)N1CCN(c2ccc([N+](=O)[O-])cc2)CC1,10.9% [at 9.22 µM],
CCc1cccc(NC(=O)CN(C)S(=O)(=O)c2ccc3[nH]c4c(c3c2)CCCC4)c1,-8.85%,
Cc1cc(NC(=O)CSc2nc3c(cc2C#N)CCCCC3)no1,16.5%,
COc1ccc(C(=O)OCC(=O)NCC2CCCO2)cc1[N+](=O)[O-] (stereo not drawn),-12.3%,
Cc1ccc([N+](=O)[O-])c(OCCCNCC(C)O)c1 (stereo not drawn),-18.3%,
Cc1ccccc1Nc1nc(N)nc(CSc2nnc3ccccn23)n1,5.76%,
COc1ccccc1CNC(=O)c1ccccc1NC(=O)c1nsc2ccccc12,6.29%,
Cc1c(CCNC(=O)c2ccc(C(F)(F)F)cc2)sc2nc(-c3ccc(F)cc3)nn12,1.9%,
Cc1ccc(-n2nc(C)c3c(C)cc(=O)n(CC(=O)Nc4ccc(C(C)C)cc4)c32)cc1,-0.422%,
COc1cc(NS(=O)(=O)c2ccc3c(c2)OCC(C(=O)N2CCCC2)O3)cc(OC)c1 (stereo not drawn),-0.229%,
COc1cccc(N(Cc2nnc3n2CCCCC3)C(=O)Nc2ccccc2F)c1,-6.23%,
O=C(N/N=C\c1cc(Br)c(Br)o1)C1COc2ccccc2O1 (stereo not drawn),-2.64%,
COCCN(C(=O)c1ccccc1F)c1c(N)n(Cc2ccccc2)c(=O)[nH]c1=O,-12.5%,
CC(C)CNc1ncnc2c1nnn2C,14%,
Cc1ccc(S(=O)(=O)NC(=O)N2CCCN(Cc3ccc(F)cc3)CC2)cc1,-2.61%,
O=C(Nc1ccc(C(=O)OCc2cc(=O)n3nc(C4CC4)sc3n2)cc1)c1ccc(F)cc1,4.29%,
CCOC(=O)c1cccc(NC(=O)c2cc(S(=O)(=O)N3CCCC(C)C3)cn2C)c1 (stereo not drawn),-2.92%,
OC(COc1ccc(CN2CCSCC2)cc1)CN1CCCCC1 (stereo not drawn),13.6%,
CCOc1cc(C(=O)Nc2nnc3n2CCS3)cc(OCC)c1OCC,-0.322%,
C/C(Cn1nnc2ccccc21)=N\OC(=O)c1cc(F)c(F)cc1Cl,0.235%,
Cc1ccc(/C([O-])=C(/C(=S)NCc2ccco2)[n+]2ccccc2)cc1[N+](=O)[O-],1.77%,

# Source: PubChem BioAssay AID1487 (National Center for Advancing Translational Sciences (NCATS), 2009)
